Bioassay records from PubChem.
In the library only some 7% were active in any assay of this set; here they are far more common.
AHR activator: activators of human aryl hydrocarbon receptor | P35869 | AHR-responsive luciferase reporter cells, luminescence | activation, % at 5 µM | 320,000 compounds, 2.5% hits | AID 2796; in the data active = activation above about 47%;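 also: 0% = vehicle wells and 100% = reference agonist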
KLK7 zymogen act: activators of human kallikrein-7 zymogen. P49862. purified proKLK7, EDANS-DABCYL substrate fluorescence; 100% is mature enzyme control, 0% vehicle. activation, % at 7 µM. 370,000 compounds, 0.9% hits. AID 652039;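 active = activation above the mean of all tested compounds plus 3 SD, computed per campaign excluding outliers beyond control limits, cut at about 13% in these data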
rCAG binder: binds r(CAG) RNA repeats; r(CAG) RNA repeat, TO-PRO-1 dye displacement fluorescence; inhibition, % at 3 µM; 370,000 compounds, 1.3% hits;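 active = inhibition above the plate cutoff, the mean of all test compounds on that plate plus 3 SD, cut at about 35% in these data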;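 also: 0% = DMSO alone and 100% = 100 µM mitoxantrone as full dye displacement; higher means more dye released from RNA so lower well fluorescence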
ADAM10 inh: ADAM10 inhibition, QFRET primary screen; inhibition, % at 7 µM; 370,000 compounds, 0.62% hits; AID 720582; O14672; recombinant ADAM10, EDANS/DABCYL FRET peptide cleavage, 3 h;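 active = inhibition above a per-campaign cutoff equal to the mean of compounds falling between control-based bounds plus 3 SD, cut at about 20% in these data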;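 also: 0% = DMSO wells while the 100% control is not disclosed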
ADAM17 inh: inhibits human ADAM17; 370,000 compounds, 0.83% hits; inhibition, % at 6.95 µM; AID 720648; P78536; recombinant ADAM17, EDANS/DABCYL FRET peptide cleavage;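 active = inhibition above the mean of compounds lying between control limits plus 3 SD, set per campaign, cut at about 8.5% in these data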;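 also: 0% = DMSO-only wells as the low control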
GRIN3A LBD mod: modulates the human NR3A ligand-binding domain | 340,000 compounds, 2.5% hits | NR3A LBD differential scanning fluorimetry, Tm shift; 0% = protein alone, 100% = glycine-bound protein | AID 1259313 | Tm shift relative to glycine control, % at 25 µM;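 active = melting temperature shift of at least 10% of the positive control shift, at one fixed dose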
rCAG binder conf: r(CAG) RNA repeat binding, confirmation | shares compounds with rCAG binder | TO-PRO-1 dye displacement fluorescence | inhibition, % at 3 µM | 4,300 compounds, 70% hits | AID 652065;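 active = inhibition above a per-plate cutoff, the mean inhibition of sample wells plus 3 SD, cut at about 35% in these data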;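 also: loss of TO-PRO-1 fluorescence as compound displaces dye from 1x1 AA loop RNA; 0% = DMSO only wells and 100% = 100 µM mitoxantrone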
DNA CAG counter: disrupts DNA CAG TO-PRO-1 complex, flagging rCAG hits; shares compounds with rCAG binder; d(CAG) DNA oligo TO-PRO-1 dye displacement, fluorescence; inhibition, % at 3 µM; 4,300 compounds, 94% hits;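 active = inhibition above its plate's cutoff, the mean test-well inhibition plus 3 SD, cut at about 4.8% in these data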;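 also: 0% = DNA dye mix with DMSO and 100% = 100 µM mitoxantrone; hits displace the dye from DNA and so lower well fluorescence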
DNA CAG DR: counter-screen for rCAG binders: inhibitors of DNA CAG TO-PRO-1 complex. 250 compounds, 20% hits. shares compounds with rCAG binder. IC50, µM. DNA CAG/GTC duplex TO-PRO-1 dye displacement fluorescence. AID 686960; in the data active = IC50 below about 10 µM
The depositor's hits bear a star; i = inactive; . = not tested or not shown.

SMILES	AHR activator	KLK7 zymogen act	rCAG binder	ADAM10 inh	ADAM17 inh	GRIN3A LBD mod	rCAG binder conf	DNA CAG counter	others
O=C(O)CSc1cc(NS(=O)(=O)c2ccc(Br)cc2)c2ccccc2c1O	48.8*	-2.9	39.5*	-10.4	-8.5	-26.6	57.0*	22.6*
CC(NC(=O)c1ccco1)C(=O)Nc1nccs1 (stereo not given)	-3.2	-0.7	0.1	1.2	-1.5	-0.8	.	.
Cc1ccc(S(=O)(=O)Nc2nc3ccc(S(=O)(=O)N4CCCC4)cc3s2)cc1	-0.3	0.1	71.1*	-1.5	-0.5	2.3	74.3*	38.3*
COc1cccc(/C=C2\SC(=S)N(CCCC(=O)Nc3ccc(C(=O)O)cc3)C2=O)c1	-4.2	-0.1	69.1*	-7.4	2.3	0.4	61.0*	21.8*
O=C(O)c1ccc(-c2nnn(Cc3cccc(C(F)(F)F)c3)n2)cc1	-1.3	-0.2	1.6	7.1	-2.5	0.3	.	.
CCCCN1CC[C@H](C)Oc2cc(Br)ccc2S1(=O)=O	.	-0.3	1.2	5.1	2.8	.	.	.
CCCCN(C)S(=O)(=O)c1ccc(C(=O)Nc2nnc(-c3ccco3)o2)cc1	-0.7	-0.1	37.2*	10.8	0.8	-6.7	27.0	8.2*
CNc1nc(N)c([N+](=O)[O-])c(Nc2cccc(OC)c2)n1	.	.	.	5.7	2.5	.	.	.
CN(C)c1cccc(/C=C2\CC3(OC(=O)c4ccco4)CCCN2C3)c1 (stereo not given)	.	0.4	1.1	-4.4	-3.5	.	.	.
CCOc1cc(/C=N/N=C2/NC(=O)C(CC(=O)O)S2)ccc1OCc1ccc(Cl)cc1 (stereo not given)	2.0	0.3	59.7*	2.8	0.2	1.3	40.1*	10.5*
CCCCNC(=O)O[C@@H]1C[C@H]2CCCC(=O)N3CC[C@@H](C1)[C@@H]23	0.8	0.4	-2.5	0.5	-0.8	-0.6	.	.
CCn1c(COc2cccc(C)c2)nnc1SCC(=O)CC(=O)Nc1ccccc1OC	5.9	-0.8	36.9*	5.2	2.9	-3.4	10.6	4.6*
Cc1noc(C)c1S(=O)(=O)Nc1ccc(C(=O)Nc2ccc(OC(F)(F)F)cc2)cc1	8.2	0.5	38.9*	13.4	1.2	12.1*	28.5	4.7*
COc1ccccc1-c1nnc(Nc2nc3c(OC)cccc3s2)o1	110.7*	-0.4	52.7*	-484.1	-121.9	-0.3	57.5*	19.5*
CC[C@@H]1C=C(C(=O)O)[C@H](c2ccc(Cl)c(Cl)c2)N1S(=O)(=O)c1ccc(C)cc1	0.6	-0.6	46.0*	-10.9	-2.3	-4.4	41.0*	12.3*
COc1ccc2c(c1)CCCN2C(=O)C1CCCN(S(=O)(=O)c2cccs2)C1 (stereo not given)	.	0.7	0.4	6.0	2.8	.	.	.
COc1ccc(Cl)cc1C1=NOC2(CCC2)C(=O)N1Cc1ccc(NC(C)=O)cc1	.	0.1	0.7	-5.4	3.4	.	.	.
CNC(=S)N(Cc1cccs1)Cc1cc2cc(OC)ccc2[nH]c1=O	4.1	0.3	-2.7	-42.5	-7.5	1.0	.	.
Cc1[nH]c2ccccc2c1CC(=O)Nc1ccc(Oc2cccnc2)cc1	.	-0.2	4.8	-7.2	-1.2	.	.	.
Cc1c(Cc2ccccc2)c(=O)oc2c(C)c(OCC(=O)N[C@@H](Cc3ccccc3)C(=O)O)ccc12	0.1	-2.8	46.6*	-353.5	-68.0	-4.3	69.7*	29.1*	DNA CAG DR=i
COc1cccc(-c2nnc(NC(C)=O)o2)c1	28.0	-0.2	1.9	-0.2	-0.7	1.4	.	.
CCCCN(C)C(=O)c1ccc(Nc2nc(C(N)Cc3ccc(C(F)(F)F)cc3)cs2)nc1 (stereo not given)	.	-1.1	9.3	-10.2	-3.3	.	.	.
Cc1noc(NS(=O)(=O)c2ccc(NC(=O)c3ccccc3NS(=O)(=O)c3ccc(F)cc3)cc2)c1C	0.7	0.7	68.3*	-43.1	-11.3	-2.6	56.1*	20.9*
